Test results as given in ChEMBL document CHEMBL2218924, “A broad activity screen in support of a chemogenomic map for kinase signalling research and drug discovery” (Biochem J, 2013).

Assays:
[1] = target: Ephrin type-A receptor 7 (Homo sapiens) (UniProt Q15375); conditions: at 10 µM
[2] = target: T1, Ephrin type-B receptor 3 (Homo sapiens) (UniProt P54753); conditions: at 1 µM
T1 sequence (whole entry): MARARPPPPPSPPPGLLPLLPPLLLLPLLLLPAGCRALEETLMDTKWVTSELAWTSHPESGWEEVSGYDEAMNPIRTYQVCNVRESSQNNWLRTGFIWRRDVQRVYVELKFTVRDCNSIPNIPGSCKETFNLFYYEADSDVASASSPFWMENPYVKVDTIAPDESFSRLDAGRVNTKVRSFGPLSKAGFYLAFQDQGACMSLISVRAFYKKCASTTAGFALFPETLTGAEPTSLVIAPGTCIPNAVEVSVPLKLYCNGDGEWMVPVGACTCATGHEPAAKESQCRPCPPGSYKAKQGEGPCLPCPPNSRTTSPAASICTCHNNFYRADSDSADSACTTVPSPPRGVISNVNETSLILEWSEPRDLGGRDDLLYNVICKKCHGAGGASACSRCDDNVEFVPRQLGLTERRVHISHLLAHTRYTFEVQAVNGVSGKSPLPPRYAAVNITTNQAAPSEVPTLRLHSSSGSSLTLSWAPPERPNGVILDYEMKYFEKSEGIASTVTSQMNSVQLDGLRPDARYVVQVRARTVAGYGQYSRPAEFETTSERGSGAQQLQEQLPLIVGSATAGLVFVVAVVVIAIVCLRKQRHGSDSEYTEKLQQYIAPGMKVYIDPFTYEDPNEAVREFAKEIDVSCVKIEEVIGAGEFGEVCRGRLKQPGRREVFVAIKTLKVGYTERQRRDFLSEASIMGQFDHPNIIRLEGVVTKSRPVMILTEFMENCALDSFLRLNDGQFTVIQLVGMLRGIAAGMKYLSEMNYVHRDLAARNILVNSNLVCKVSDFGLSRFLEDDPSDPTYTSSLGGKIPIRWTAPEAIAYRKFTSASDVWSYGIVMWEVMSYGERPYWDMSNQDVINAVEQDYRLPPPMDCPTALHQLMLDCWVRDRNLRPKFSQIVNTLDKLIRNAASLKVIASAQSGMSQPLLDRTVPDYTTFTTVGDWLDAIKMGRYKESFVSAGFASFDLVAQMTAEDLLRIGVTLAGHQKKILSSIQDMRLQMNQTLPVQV

[3] = target: T1, Ephrin type-B receptor 3 (Homo sapiens); conditions: at 10 µM
[4] = target: T2, Ephrin type-B receptor 4 (Homo sapiens) (UniProt P54760); conditions: at 1 µM
T2 sequence (whole entry): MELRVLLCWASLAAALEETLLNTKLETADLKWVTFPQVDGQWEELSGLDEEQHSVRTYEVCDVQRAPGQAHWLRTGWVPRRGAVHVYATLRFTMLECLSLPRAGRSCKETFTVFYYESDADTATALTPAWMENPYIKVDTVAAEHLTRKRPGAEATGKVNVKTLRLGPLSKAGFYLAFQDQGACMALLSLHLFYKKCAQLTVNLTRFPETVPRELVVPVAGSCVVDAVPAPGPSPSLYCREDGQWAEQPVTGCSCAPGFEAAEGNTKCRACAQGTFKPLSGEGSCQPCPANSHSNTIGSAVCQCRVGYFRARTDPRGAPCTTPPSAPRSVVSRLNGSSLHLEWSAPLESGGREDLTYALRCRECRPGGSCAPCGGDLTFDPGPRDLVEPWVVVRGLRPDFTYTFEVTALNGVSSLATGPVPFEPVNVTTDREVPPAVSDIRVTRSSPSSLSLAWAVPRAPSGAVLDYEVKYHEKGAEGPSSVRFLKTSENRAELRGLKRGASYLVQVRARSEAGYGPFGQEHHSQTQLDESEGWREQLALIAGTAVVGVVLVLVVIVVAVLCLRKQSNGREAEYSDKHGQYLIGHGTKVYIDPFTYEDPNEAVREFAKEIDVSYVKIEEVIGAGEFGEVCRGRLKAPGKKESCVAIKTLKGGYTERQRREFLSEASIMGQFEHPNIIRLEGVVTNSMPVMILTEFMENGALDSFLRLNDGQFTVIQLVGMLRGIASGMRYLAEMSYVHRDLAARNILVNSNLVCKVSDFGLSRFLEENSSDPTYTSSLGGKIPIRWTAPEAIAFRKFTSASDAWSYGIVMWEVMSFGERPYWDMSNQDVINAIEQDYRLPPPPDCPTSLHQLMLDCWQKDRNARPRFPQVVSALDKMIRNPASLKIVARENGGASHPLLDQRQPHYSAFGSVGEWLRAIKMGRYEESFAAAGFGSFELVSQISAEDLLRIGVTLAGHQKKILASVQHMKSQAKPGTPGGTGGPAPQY

[5] = target: T2, Ephrin type-B receptor 4 (Homo sapiens); conditions: at 10 µM
[6] = target: Receptor tyrosine-protein kinase erbB-4 (Homo sapiens) (UniProt Q15303); conditions: at 1 µM
[7] = target: Receptor tyrosine-protein kinase erbB-4 (Homo sapiens) (UniProt Q15303); conditions: at 10 µM
[8] = target: Focal adhesion kinase 1 (Homo sapiens) (UniProt Q05397); conditions: at 1 µM
[9] = target: T3, Ephrin type-A receptor 3 (Homo sapiens) (UniProt P29320); conditions: at 10 µM
T3 sequence (whole entry): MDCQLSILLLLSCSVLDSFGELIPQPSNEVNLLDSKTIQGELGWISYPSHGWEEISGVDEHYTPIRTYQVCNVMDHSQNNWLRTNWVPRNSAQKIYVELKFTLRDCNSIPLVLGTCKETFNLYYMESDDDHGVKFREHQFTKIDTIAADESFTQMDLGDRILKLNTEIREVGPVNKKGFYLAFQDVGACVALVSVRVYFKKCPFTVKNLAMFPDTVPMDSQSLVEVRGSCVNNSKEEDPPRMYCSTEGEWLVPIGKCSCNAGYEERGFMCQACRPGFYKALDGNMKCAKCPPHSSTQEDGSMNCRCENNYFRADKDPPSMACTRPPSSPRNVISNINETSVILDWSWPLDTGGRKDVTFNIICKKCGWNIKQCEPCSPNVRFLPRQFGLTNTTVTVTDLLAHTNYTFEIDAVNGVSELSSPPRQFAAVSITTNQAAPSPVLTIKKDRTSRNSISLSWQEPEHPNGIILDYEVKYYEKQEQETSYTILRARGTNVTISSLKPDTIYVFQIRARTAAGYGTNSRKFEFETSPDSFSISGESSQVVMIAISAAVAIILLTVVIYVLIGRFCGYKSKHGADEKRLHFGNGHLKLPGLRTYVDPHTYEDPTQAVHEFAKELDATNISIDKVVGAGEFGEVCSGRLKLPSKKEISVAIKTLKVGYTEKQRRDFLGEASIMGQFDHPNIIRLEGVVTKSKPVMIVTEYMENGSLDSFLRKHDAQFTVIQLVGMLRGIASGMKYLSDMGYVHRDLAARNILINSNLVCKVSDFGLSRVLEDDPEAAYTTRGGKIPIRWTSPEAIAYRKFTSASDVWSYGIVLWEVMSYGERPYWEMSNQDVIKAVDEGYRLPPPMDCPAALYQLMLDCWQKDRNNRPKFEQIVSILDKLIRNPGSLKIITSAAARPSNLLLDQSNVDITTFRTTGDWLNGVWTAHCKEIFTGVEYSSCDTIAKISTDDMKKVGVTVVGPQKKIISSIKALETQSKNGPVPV

[10] = target: Ephrin type-A receptor 7 (Homo sapiens) (UniProt Q15375); conditions: at 1 µM
[11] = target: T4, Ephrin type-A receptor 8 (Homo sapiens) (UniProt P29322); conditions: at 1 µM
T4 sequence (whole entry): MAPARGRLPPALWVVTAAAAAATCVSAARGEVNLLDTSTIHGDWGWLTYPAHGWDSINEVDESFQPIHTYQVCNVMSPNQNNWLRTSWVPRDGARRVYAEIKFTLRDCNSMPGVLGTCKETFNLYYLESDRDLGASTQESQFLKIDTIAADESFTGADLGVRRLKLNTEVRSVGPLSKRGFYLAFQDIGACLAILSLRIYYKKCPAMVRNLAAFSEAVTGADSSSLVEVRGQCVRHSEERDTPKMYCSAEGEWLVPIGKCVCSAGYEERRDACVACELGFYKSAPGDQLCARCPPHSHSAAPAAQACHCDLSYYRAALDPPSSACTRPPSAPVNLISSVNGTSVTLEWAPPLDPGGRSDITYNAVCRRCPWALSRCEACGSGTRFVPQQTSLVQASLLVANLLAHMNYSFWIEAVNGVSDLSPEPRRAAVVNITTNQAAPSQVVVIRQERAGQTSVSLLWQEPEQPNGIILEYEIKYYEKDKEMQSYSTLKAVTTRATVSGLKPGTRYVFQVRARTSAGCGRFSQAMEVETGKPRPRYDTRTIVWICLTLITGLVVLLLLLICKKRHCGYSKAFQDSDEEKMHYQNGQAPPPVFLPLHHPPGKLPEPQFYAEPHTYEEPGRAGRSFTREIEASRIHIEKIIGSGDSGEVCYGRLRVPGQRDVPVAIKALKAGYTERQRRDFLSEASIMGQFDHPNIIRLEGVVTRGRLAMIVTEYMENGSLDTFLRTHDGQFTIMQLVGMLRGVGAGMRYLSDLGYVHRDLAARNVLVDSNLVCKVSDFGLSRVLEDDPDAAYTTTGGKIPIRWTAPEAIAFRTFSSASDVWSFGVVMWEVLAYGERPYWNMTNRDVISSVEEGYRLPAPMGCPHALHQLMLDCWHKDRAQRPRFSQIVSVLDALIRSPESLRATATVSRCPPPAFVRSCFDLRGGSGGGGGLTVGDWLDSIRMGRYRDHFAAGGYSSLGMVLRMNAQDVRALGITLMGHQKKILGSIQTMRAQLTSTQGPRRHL

[12] = target: T4, Ephrin type-A receptor 8 (Homo sapiens); conditions: at 10 µM
[13] = target: T5, Ephrin type-B receptor 1 (Homo sapiens) (UniProt P54762); conditions: at 1 µM
T5 sequence (whole entry): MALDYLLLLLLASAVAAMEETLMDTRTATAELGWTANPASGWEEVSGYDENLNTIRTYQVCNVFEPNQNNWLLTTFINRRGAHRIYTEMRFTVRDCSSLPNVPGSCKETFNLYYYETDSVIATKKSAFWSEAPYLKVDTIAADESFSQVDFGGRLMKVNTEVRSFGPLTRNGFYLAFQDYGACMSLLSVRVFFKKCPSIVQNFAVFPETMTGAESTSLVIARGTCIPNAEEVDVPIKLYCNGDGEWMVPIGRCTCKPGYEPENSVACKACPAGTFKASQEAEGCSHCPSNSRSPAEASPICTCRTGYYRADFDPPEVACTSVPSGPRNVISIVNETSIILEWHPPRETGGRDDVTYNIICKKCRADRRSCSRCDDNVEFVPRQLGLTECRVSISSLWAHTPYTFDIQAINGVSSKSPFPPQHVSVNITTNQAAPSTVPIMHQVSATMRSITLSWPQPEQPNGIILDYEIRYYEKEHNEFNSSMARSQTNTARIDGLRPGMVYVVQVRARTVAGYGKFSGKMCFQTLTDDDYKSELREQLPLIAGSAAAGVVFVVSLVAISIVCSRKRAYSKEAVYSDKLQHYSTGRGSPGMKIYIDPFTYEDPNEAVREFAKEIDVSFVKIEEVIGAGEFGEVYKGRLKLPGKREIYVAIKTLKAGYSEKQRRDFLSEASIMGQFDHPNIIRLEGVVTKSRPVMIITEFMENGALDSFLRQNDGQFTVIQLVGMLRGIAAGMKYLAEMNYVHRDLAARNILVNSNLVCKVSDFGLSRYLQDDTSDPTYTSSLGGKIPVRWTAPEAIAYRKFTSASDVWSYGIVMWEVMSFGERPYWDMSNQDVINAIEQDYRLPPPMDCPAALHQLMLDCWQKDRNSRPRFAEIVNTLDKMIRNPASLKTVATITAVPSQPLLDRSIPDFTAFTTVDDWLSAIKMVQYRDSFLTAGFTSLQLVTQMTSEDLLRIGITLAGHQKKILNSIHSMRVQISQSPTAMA

[14] = target: T5, Ephrin type-B receptor 1 (Homo sapiens); conditions: at 10 µM
[15] = target: T6, Ephrin type-B receptor 2 (Homo sapiens) (UniProt P29323); conditions: at 10 µM
T6 sequence (whole entry): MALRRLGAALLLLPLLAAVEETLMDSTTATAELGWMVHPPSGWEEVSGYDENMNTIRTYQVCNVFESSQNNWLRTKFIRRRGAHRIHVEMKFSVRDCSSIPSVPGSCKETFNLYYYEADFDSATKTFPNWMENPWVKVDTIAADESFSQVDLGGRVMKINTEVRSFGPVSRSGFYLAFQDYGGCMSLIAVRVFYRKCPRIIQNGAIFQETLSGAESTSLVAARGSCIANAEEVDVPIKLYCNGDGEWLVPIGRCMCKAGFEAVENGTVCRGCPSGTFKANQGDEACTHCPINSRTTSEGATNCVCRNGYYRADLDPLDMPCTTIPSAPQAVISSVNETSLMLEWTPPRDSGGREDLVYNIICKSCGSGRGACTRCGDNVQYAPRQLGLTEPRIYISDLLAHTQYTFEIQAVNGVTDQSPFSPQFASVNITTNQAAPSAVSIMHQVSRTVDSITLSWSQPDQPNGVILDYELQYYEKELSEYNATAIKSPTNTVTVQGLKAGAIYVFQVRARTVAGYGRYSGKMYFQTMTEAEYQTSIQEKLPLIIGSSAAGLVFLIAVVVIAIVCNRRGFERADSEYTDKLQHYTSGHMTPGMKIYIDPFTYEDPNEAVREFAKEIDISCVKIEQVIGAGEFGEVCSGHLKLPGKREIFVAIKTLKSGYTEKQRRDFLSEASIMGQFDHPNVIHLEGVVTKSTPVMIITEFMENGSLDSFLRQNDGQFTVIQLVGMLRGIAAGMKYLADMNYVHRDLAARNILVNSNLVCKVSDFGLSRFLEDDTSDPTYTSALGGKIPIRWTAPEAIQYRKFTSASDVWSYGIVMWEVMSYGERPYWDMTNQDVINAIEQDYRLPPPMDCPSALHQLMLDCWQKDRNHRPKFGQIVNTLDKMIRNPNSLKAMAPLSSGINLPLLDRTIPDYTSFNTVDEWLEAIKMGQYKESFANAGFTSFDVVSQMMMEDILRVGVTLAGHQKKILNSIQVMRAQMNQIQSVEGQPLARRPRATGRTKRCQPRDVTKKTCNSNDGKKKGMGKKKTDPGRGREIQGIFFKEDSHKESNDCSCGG

Sequence of Ephrin type-A receptor 7 (Homo sapiens) (Q15375 28-998 limits assumed): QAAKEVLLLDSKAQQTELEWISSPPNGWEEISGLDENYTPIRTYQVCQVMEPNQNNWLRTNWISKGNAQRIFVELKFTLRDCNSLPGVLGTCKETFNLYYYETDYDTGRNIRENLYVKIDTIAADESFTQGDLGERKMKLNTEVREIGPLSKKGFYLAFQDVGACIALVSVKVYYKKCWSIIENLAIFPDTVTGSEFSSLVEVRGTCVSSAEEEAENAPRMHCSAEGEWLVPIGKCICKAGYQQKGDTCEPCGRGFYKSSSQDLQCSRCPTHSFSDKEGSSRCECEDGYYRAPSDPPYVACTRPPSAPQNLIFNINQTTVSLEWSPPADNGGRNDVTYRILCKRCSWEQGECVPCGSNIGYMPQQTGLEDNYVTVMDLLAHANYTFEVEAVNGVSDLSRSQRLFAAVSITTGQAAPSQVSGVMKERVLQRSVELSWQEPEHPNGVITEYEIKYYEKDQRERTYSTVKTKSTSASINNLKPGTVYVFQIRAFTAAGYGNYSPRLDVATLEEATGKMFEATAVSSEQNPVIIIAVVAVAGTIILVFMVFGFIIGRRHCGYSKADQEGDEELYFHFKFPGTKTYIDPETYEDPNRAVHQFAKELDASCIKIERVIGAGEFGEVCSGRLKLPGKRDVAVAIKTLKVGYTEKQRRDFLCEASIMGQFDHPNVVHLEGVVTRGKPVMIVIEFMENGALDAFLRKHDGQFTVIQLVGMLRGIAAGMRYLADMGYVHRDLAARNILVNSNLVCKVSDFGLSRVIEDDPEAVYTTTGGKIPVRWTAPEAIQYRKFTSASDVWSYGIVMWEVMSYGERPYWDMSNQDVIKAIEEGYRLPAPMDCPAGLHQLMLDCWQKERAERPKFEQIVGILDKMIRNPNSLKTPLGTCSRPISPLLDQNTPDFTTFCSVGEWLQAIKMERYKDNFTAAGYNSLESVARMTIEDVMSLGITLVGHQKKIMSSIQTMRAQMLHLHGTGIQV
Sequence of Receptor tyrosine-protein kinase erbB-4 (Homo sapiens) (Q15303 whole entry): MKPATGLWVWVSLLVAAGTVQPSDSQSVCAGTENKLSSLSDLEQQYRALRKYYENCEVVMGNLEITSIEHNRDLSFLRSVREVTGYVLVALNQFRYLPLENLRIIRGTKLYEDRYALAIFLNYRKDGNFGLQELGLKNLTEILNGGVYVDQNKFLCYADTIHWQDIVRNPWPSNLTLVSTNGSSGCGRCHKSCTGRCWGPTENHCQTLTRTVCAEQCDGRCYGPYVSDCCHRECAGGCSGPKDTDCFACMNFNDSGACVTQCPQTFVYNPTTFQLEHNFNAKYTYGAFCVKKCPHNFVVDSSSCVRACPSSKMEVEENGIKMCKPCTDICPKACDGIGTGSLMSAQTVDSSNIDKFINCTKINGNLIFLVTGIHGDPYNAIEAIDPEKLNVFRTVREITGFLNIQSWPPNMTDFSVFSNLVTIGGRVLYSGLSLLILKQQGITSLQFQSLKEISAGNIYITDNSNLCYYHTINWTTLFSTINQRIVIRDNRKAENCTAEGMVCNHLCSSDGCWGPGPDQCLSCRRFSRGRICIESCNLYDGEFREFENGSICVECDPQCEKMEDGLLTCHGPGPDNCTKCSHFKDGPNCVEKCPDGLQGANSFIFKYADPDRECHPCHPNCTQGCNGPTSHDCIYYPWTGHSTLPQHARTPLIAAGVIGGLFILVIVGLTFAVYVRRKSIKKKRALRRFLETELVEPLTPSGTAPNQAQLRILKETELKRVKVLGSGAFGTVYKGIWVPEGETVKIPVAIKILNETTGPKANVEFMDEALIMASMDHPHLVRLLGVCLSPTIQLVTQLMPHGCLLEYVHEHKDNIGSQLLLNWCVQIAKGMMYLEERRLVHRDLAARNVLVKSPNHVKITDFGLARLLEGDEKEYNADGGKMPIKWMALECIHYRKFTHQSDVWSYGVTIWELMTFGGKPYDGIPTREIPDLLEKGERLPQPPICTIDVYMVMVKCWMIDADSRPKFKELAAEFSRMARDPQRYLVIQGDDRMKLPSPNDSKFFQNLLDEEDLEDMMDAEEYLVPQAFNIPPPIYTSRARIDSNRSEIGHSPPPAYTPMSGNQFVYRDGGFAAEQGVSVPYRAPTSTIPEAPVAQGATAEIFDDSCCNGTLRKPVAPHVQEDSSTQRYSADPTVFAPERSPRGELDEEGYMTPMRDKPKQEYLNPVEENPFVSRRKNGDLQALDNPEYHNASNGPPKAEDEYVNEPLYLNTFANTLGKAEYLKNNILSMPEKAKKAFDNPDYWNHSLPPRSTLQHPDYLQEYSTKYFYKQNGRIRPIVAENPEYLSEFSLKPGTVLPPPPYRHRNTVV
Sequence of Focal adhesion kinase 1 (Homo sapiens) (Q05397 2-1052 limits assumed): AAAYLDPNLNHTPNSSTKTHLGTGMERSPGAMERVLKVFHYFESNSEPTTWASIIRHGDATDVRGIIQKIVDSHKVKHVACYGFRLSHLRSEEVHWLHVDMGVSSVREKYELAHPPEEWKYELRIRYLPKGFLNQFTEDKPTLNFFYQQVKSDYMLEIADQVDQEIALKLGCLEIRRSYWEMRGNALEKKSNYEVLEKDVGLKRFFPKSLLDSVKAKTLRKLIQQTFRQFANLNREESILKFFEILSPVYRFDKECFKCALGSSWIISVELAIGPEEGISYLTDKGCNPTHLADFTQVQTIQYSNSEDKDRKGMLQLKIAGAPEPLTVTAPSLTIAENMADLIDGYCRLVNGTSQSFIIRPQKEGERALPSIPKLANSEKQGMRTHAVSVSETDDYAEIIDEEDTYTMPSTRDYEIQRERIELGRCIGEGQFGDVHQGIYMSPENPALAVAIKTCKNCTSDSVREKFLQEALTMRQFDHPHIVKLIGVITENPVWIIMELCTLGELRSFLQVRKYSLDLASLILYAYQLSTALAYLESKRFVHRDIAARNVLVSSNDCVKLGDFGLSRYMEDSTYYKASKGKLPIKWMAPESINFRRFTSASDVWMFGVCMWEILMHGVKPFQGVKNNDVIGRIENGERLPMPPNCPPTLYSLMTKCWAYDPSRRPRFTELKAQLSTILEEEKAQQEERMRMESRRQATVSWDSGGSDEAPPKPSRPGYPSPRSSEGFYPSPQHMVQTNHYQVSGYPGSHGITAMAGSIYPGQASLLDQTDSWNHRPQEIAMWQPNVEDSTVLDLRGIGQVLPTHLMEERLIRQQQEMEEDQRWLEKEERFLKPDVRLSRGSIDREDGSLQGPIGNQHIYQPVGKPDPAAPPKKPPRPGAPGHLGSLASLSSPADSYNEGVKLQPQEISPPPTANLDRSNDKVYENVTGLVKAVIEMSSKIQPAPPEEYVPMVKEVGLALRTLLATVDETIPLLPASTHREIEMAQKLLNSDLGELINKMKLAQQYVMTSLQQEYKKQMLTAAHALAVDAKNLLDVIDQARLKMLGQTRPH

SMILES | residual activity [1] [%] | residual activity [2] | residual activity [3] [%] | residual activity [4] [%] | residual activity [5] [%] | residual activity [6] [%] | residual activity [7] [%] | residual activity [8] [%] | residual activity [9] [%] | residual activity [10] [%] | residual activity [11] [%] | residual activity [12] [%] | residual activity [13] [%] | residual activity [14] [%] | residual activity [15] [%]
COc1cc2ncc(-c3ccccc3)nc2cc1OC | 94 | 132% (inactive) | 90 | 125 | 123 | 88 | 85 | 139 |  |  |  |  |  |  | 
Cc1cc2ncc(-c3ccccc3)nc2cc1C | 93 | 106% (inactive) | 125 |  |  | 99 | 105 |  | 92 | 99 | 97 | 98 | 106 | 106 | 103
